Entries with a potency or affinity are not part of this list. Results filed as inconclusive are left out. Active and inactive are the calls of the source. The rule behind the calls is not given here.
Experiment: toxicity to human HepG2 hepatoma cells – cell-based, plate reader, dry powder samples, cytotoxicity control, dose response (AID 1159569)

Compound	outcome
C[C@@H]1CN([C@H](C)CO)C(=O)c2cccc(NC(=O)c3ccc(-c4nccs4)cc3)c2O[C@H]1CN(C)Cc1ccc(C(F)(F)F)cc1	inactive
Cc1ccc(S(=O)(=O)N(C)C[C@H]2OCc3ccccc3-c3c(n(C)c4ccccc34)C(=O)N([C@H](C)CO)C[C@@H]2C)cc1	inactive
O=C(c1ccccc1F)N1CC(=O)N2[C@H](C1)[C@@H](c1ccc(-c3cccnc3)cc1)[C@@H]2CO	inactive
COc1cccc(C#Cc2cnc3c(c2)C(=O)N([C@@H](C)CO)C[C@H](C)[C@@H](CN(C)C(=O)C2CCCCC2)O3)c1	inactive
N#C[C@@H]1[C@H](c2ccccc2C2=CCCCC2)[C@@H](CO)N1C(=O)c1cccc(F)c1	inactive
COc1cccc(S(=O)(=O)N(C)C[C@@H]2OCc3ccccc3-c3c(n(C)c4ccccc34)C(=O)N([C@H](C)CO)C[C@@H]2C)c1	inactive
CC(C)(C)[S@@](=O)N1Cc2cc(C(=O)N[C@@H]3CCN(Cc4ccccc4)C3)nc(-c3cccc(-c4cccnc4)c3)c2[C@H]1CCO	inactive
C[C@@H]1CN([C@@H](C)CO)C(=O)c2cccc(NC(=O)c3ccc(-c4nccs4)cc3)c2O[C@H]1CN(C)Cc1ccc(Cl)c(Cl)c1	inactive
COc1ccc2c3c(n(C)c2c1)[C@@H](CO)N(C(=O)C1CCC1)CC31CN(C(=O)Nc2cccc(F)c2)C1	inactive
O=C(NC[C@@H]1CC[C@H]2[C@H](CN2Cc2cc(-c3ccccc3)on2)O1)c1ccc2c(c1)OCO2	inactive
C[C@H](CO)N1C[C@H](C)[C@@H](CN(C)C(=O)Nc2ccc(-c3ccccc3)cc2)OCc2ccccc2-c2c(n(C)c3ccccc23)C1=O	inactive
COc1ccc(C#Cc2ccc3c(c2)O[C@H](CN(C)C(=O)Nc2cccc(OC)c2)[C@H](C)CN([C@@H](C)CO)S3(=O)=O)cc1	inactive
CCCC(=O)N1CC2(C1)CN(S(=O)(=O)c1ccc(C)cc1)[C@@H](CO)c1[nH]c3cc(OC)ccc3c12	inactive
COc1ccc(NC(=O)N(C)C[C@@H]2Oc3cc(-c4ccc(C)cc4)ccc3S(=O)(=O)N([C@H](C)CO)C[C@@H]2C)cc1	inactive
COc1cccc(C#Cc2ccc([C@H]3[C@@H](CO)N(C(=O)c4ccccn4)[C@H]3C#N)cc2)c1	inactive
COc1ccc2c3c([nH]c2c1)[C@H](CO)N(S(=O)(=O)c1ccc(C)cc1)CC31CCN(C(=O)Cc2cccnc2)CC1	inactive
COc1ccc(C#Cc2ccc3c(c2)O[C@@H](CN(C)C(=O)Nc2cccc(OC)c2)[C@@H](C)CN([C@H](C)CO)S3(=O)=O)cc1	inactive
CN1c2ccc(C#Cc3cccnc3)cc2[C@H]2[C@H](CCN2S(=O)(=O)c2ccc(F)cc2)[C@H]1CO	inactive
CCCNC(=O)N1[C@H](C#N)[C@H](c2ccc(C#Cc3cccc(F)c3)cc2)[C@H]1CO	inactive
C[C@@H]1CN([C@@H](C)CO)S(=O)(=O)c2ccc(C#CC3CCCC3)cc2O[C@H]1CN(C)C(=O)Cc1ccncc1	inactive
COc1cccc(S(=O)(=O)N(C)C[C@@H]2Oc3ncc(C#Cc4ccc(OC)c(OC)c4)cc3C(=O)N([C@H](C)CO)C[C@@H]2C)c1	inactive
O=C(Nc1ccccc1F)N1CCCCN2[C@H](CO)[C@H](c3ccc(C#Cc4cccnc4)cc3)[C@@H]2C1	inactive
CCC(=O)N1CCC2(CC1)CN(S(=O)(=O)c1ccccc1)[C@@H](CO)c1[nH]c3cc(OC)ccc3c12	inactive
COc1cccc(C#Cc2ccc([C@H]3[C@@H](CO)N(C(=O)C4CCC4)[C@H]3C#N)cc2)c1	inactive
COc1ccc(NC(=O)N2CCC3(CC2)CN(C(=O)C2CCC2)[C@H](CO)c2c3c3ccc(OC)cc3n2C)cc1	inactive
CC(C)(C)S(=O)N1Cc2cc(C(=O)NCc3ccc4c(c3)OCO4)nc(-c3cccc(-c4cc5ccccc5o4)c3)c2[C@H]1CCO (stereo not given in full)	inactive
COc1ccc(NC(=O)N2CCCCN3[C@@H](CO)[C@H](c4ccc(C#Cc5ccccn5)cc4)[C@@H]3C2)cc1	inactive
COc1ccc(C#Cc2ccc3c(c2)O[C@@H](CN(C)C(=O)Nc2cccc(OC)c2)[C@H](C)CN([C@H](C)CO)S3(=O)=O)cc1	inactive
C[C@@H]1CN([C@@H](C)CO)C(=O)c2cccc(NC(=O)c3cnccn3)c2O[C@@H]1CN(C)Cc1ccc(-c2ccccc2)cc1	inactive
COc1ccccc1S(=O)(=O)N(C)C[C@H]1OCc2ccccc2-c2c(n(C)c3ccccc23)C(=O)N([C@@H](C)CO)C[C@@H]1C	inactive

From PubChem BioAssay AID1159569 (Broad Institute, 2015)
